Bioassay records deposited in PubChem BioAssay by National Center for Advancing Translational Sciences (NCATS).
Sampled rows, rich in hits. Any-hit rate of the full collection: about 1.9%.
USP2a inh: blocks human ubiquitin-specific protease USP2a; O75604; USP2 core, Ub-CHOP2 coupled fluorogenic reporter, 485/531; Potency, µM (doses to about 38.3 µM), for inactives: at the top dose activity change, negative = inhibition, usual class: inhibitors; 330,000 tested, 0.01% active; AID 463254;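 also: potency is read from the fitted curve at half-maximal effect; plate controls were DMSO wells for no effect and full inhibition by NEM control for full effect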
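Cell-free coupled assay: 10nM USP2 core preincubated 30min RT with compound in Tris-HCl pH 8.0/CaCl2/CHAPS buffer, then 25nM Ub-CHOP2 and 25nM reporter substrate; fluorescence (Ex 485/Em 531) read after 60min RT, normalized to NEM inhibition, concentration-response curves fitted.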
ClpP mod: qHTS Assay for Activators of ClpP; ATP-dependent Clp protease proteolytic subunit (Bacillus subtilis (strain 168)), P80244; 340,000 tested, 1.9% active; Potency, µM (top dose mostly 57.5 µM), for the others: top-dose activity change, negative = active; purified B. subtilis ClpP, FRET peptide cleavage, 20 min; active = well fitted falling curve with a large enough effect; inconclusive = small, poorly fitted or top-dose-only effect; inactive = no such curve, though single readings can be large or run the other way; also: potency is read from the fitted curve at half-maximal effect; the source files actives as falling curves though it sought activators and does not explain the sign; nearly all actives have a fitted effect of over 65% in size
Target sequence (P80244 whole entry, looked up): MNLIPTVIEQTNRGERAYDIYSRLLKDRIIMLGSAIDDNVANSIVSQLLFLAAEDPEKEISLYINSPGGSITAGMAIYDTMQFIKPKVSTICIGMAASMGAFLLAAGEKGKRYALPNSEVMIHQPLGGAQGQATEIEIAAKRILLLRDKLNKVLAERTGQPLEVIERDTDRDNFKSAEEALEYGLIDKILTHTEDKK
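ClpP 10 microg/mL final, pH 8 Tris/KCl buffer with BSA, glycerol, Tween-20; compound pinned in; FRET-FV substrate; RT 20 min; Ex320/Em430; ΔFRET vs ADEP 5.8 microM, DMSO, no enzyme.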
Pin1 inh: human Pin1 inhibition | 390,000 tested, 0.009% active | Potency, µM (series often up to 115 µM), for inactives: at the highest dose activity, negative = inhibition, most hits filed as inhibitors | AID 504891 | Pin1 FP peptide displacement, HiFluor488, 10 min; active = well fitted inhibition curve with a large enough effect in the polarisation, with a control signal flat, not every such curve was filed as active; inconclusive = small, poorly fitted or top-dose-only effect, or effect the other way, or a change in a side signal; inactive = no such curve, though single readings can be large or run the other way; the % refers to the polarisation; also: potency is read from the fitted curve at half-maximal effect; % is scaled to controls: 0 for no effect and ±100 for the full control effect
IL2 activator: activators of IL-2. IL-2 activation reporter assay, cell-based qHTS; stimulated with anti-CD3/CD4/CD28 beads; in transgenic mouse T cells. activation, % (series mostly up to about 46 µM). 360,000 tested, 0.065% active. AID 652025; in the data active = activation above about 50%; inconclusive = mostly about 30% to 49%; also: 0% is about no effect
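Screening format: compound pinned onto unstimulated transgenic mouse T cells, 60 min incubation, then anti-CD3/anti-CD4/anti-CD28 bead stimulation for 18 hours at 37 degrees C, followed by EGFP and DsRed detection.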
PKM2 act: activators of human pyruvate kinase M2; 260,000 tested, 0.34% active; AID 1631; Potency, µM (doses to about 57.5 µM), for the others: top-dose activation, usual class: activators; purified PKM2, Kinase-Glo ATP luminescence, activation; response scale: 0% is enzyme alone, no compound; P14618; also: potency is read from the fitted curve at half-maximal effect; % is scaled to controls: 0 for no effect and ±100 for the full control effect; nearly all actives have a fitted effect of over 55% in size
Target sequence (P14618 whole entry, looked up): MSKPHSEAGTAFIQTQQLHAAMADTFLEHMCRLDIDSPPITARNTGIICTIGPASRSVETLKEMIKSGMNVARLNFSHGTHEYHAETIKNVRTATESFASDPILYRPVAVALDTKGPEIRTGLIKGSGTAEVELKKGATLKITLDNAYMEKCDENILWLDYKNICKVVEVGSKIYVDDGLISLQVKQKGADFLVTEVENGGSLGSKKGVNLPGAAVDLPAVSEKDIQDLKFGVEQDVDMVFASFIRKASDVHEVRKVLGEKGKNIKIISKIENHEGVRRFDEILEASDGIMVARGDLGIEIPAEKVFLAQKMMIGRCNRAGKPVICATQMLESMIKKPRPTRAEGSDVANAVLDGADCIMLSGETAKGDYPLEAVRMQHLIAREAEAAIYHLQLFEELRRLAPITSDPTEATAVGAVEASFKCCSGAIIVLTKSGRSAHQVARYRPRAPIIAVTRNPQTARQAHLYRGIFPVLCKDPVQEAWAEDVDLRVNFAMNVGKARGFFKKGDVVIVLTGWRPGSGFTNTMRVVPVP
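hPK-M2, >95% pure; 0.1 mM ADP / 0.5 mM PEP final; imidazole pH7.2 buffer w/ 7 mM MgCl2, 50 mM KCl; 1 h RT; Kinase-Glo lum. Intermediate enzyme activity for dual inhibitor/activator qHTS.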
a7 integrin act: activates integrin-mediated alleviation for muscular dystrophy. alpha7betagal myoblasts, beta-gal FDG fluorescence, 48 h. Potency, µM (titrated, usually from 38.3 µM), without a hit: at the highest dose activation, actives largely listed as activators. 350,000 tested, 0.064% active. AID 624291;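 also: potency is read from the fitted curve at half-maximal effect; 100% = response of the positive control SU9516; nearly all actives have a fitted effect of over 60% in size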
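alpha7betagal+/- myoblasts (passage 13, 250/well) treated 48 h at 37C with compounds at 1:260 dilution of DMSO stock. Lysed, then beta-galactosidase activity read as FDG fluorescence (ex 480/em 540) after 30 min, with pre-read for autofluorescence.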
The depositor's hits bear a star; ! = not active in a repeat; [ ] = another dose, or the depositor's remark. Unless noted, calls follow the shape of the dose curve; as a rule, active = well fitted curve in the direction sought with a large enough effect; inconclusive = small, poorly fitted or top-dose-only effect, or another doubt; inactive = no such curve, though single readings can be large; an effect the other way counts as inactive or inconclusive.

For O=C1CCc2cc(S(=O)(=O)Nc3cccc(-c4ccccc4)c3)ccc2N1 the results were Pin1 inh -0.8%.
For CN(C)S(=O)(=O)c1ccc(C(=O)Nc2nnc(Cc3ccccc3)s2)cc1 the results were USP2a inh 0.8%, ClpP mod 22.4µM*, Pin1 inh 0.7%, IL2 activator 2.2, PKM2 act 0.6% and a7 integrin act 0.8%.
Screening Cc1cccc(-c2noc(-c3cc4ccccc4oc3=O)n2)c1 returned USP2a inh -0.4%, ClpP mod 8.91µM*, Pin1 inh 2.8%, IL2 activator 0.2, PKM2 act -7.3% and a7 integrin act 31.5%.
For CCCCn1c(N)c(N(CCC(C)C)C(=O)c2[nH]c(C)c(C(=O)OCC)c2C)c(=O)[nH]c1=O the results were USP2a inh 1.7%, ClpP mod 17.8µM*, Pin1 inh 9.2%, IL2 activator 1.7 and a7 integrin act 6.7%.
Screening CCNc1nc(NCC)nc(OCCOC(=O)Nc2ccccc2)n1 returned USP2a inh 2.0%, ClpP mod 0.3%, Pin1 inh -4.2%, IL2 activator -4.2, PKM2 act 4.6% and a7 integrin act 7.3%.
Screening O=S(=O)(c1nccs1)N1CCN(c2nc(-c3cccs3)nc3ccccc23)CC1 returned ClpP mod -22.7% and Pin1 inh inconclusive.
Screening Cc1nc(CN(C)c2ncnc3cc(-c4ccc5c(c4)OCO5)ccc23)cs1 returned Pin1 inh -2.7%.
CCN(CC)CCn1c(-c2ccccc2)nc2c(NC3CCCCC3)nc(C)nc21 was read as PKM2 act 2.2%.
Screening Cc1[nH]nc2c1C(c1ccc(O)cc1)C1=C(CC(C)(C)CC1=O)N2 (stereo not given) returned USP2a inh 5.6%, Pin1 inh 0.6%, IL2 activator 0.0, PKM2 act -1.8% and a7 integrin act 25.4%.
COc1ccc(/C=C/c2ccnc3ccccc23)cc1 was read as ClpP mod -11.9%.
For Cc1ccc(-n2c(CCC(=O)O)ccc2-c2cccs2)cc1C the results were USP2a inh 2.7%, ClpP mod 11.2µM*!, Pin1 inh 12.5%, IL2 activator 1.0, PKM2 act inconclusive and a7 integrin act 4.9%.
`CCCCNC(=O)CCC(=O)Nc1ccc2nc(N3CCOCC3)cc(C)c2c1` gave USP2a inh 1.7%, ClpP mod 15.4%, Pin1 inh -3.2%, IL2 activator -1.3, PKM2 act 2.8% and a7 integrin act -13.5%.
For C[C@H]1Cc2c(-c3ccccc3)nc3c(c2CO1)CN(C(=O)c1cc(I)ccc1F)CC3 the results were PKM2 act -3.4%[11.5 µM].
Screening Cc1cccc(NC(=S)N/C(=N/S(=O)(=O)c2ccccc2)c2ccccc2)c1 returned USP2a inh -0.5%, ClpP mod 2.24µM*!, Pin1 inh inconclusive, IL2 activator -2.5, PKM2 act 5.9% and a7 integrin act 0.0%.
`CCCn1c(-c2ccc(OC)cc2)nc2nc3ccccc3nc21` gave USP2a inh 0.8%, ClpP mod 28.2µM*, Pin1 inh 5.5%, IL2 activator 2.5, PKM2 act 0.9% and a7 integrin act 5.9%[7.66 µM].
`CC(C)n1c(O)c(N=Nc2ccc(Cl)nn2)c2ccccc21` gave USP2a inh inconclusive, ClpP mod -0.7%, Pin1 inh inconclusive, IL2 activator 87.5*, PKM2 act 8.5% and a7 integrin act 13.4%.
For O=C(COc1ccccc1F)Nc1nnc(-c2ccncc2)s1 the results were USP2a inh 1.2%, ClpP mod -39.5%, Pin1 inh 24.4%, IL2 activator 11.1, PKM2 act 7.0% and a7 integrin act 20.7%.
CC(=O)Nc1ccc(NC(=S)NC(=O)c2ccc([N+](=O)[O-])cc2)cc1 was read as USP2a inh 4.7%, ClpP mod 6.31µM*, Pin1 inh 0.4%, IL2 activator 0.7, PKM2 act 1.5% and a7 integrin act 22.0%.
For O=C(OCC#CCSc1nnc(-c2cccc3ccccc23)o1)c1ccccc1F the results were Pin1 inh -2.3%.
Screening C=C[C@@H]1c2cc(C)ccc2N(S(=O)(=O)c2ccc(C)cc2)[C@H](c2ccc(C(=O)OC)cc2)C1(C#N)C#N returned ClpP mod -3.0%.
Screening COc1cccc(CN2CCC2(C)C(=O)Nc2cccc3cccnc23)c1F (stereo not given) returned ClpP mod 28.2µM* and IL2 activator 0.4.
Screening CC1(C)CCC(c2ccc(Cl)cc2)=C(CN2CCN(c3ccc(C(=O)NS(=O)(=O)c4ccc(N[C@H](CCN5CCOCC5)CSc5ccccc5)c(S(=O)(=O)C(F)(F)F)c4)cc3)CC2)C1 returned ClpP mod -11.5%.
`Cn1nnc2c(N3CCN(Cc4ccccc4)CC3)ncnc21` gave ClpP mod 0.4% and Pin1 inh 1.8%.
For COc1cc2c3nnc(-c4ccc(F)cc4)c-3cn(Cc3ccc(C)cc3)c2cc1OC the results were USP2a inh 17.5%, ClpP mod 20µM*, Pin1 inh inconclusive, IL2 activator 349.4*, PKM2 act -17.0% and a7 integrin act -12.0%.
Screening O=C(C(Cc1ccccc1)N1C(=O)C2C3C=CC(C3)C2C1=O)N1CCCCCC1 (stereo not given) returned ClpP mod 0.7%, Pin1 inh -6.1%, IL2 activator -2.4, PKM2 act 0.2% and a7 integrin act 14.3%.
For Cc1[nH]nc2c1C(c1ccccc1)C1=C(CC(C)(C)CC1=O)N2 (stereo not given) the results were USP2a inh -1.3%, ClpP mod 28.2µM*, Pin1 inh -7.4%, IL2 activator -2.7, PKM2 act -7.7% and a7 integrin act -53.4%.
Screening CC(=O)c1sc(NC(=O)c2ccc(Cn3cc(Br)cn3)o2)nc1C returned USP2a inh -0.3%, ClpP mod 1.3%, Pin1 inh -13.9%, IL2 activator 1.1, PKM2 act 11.2µM* and a7 integrin act 4.6%.
CCOC(=O)c1ccc(S(=O)(=O)N2CCN(c3nc(-c4ccccc4)nc4ccccc34)CC2)cc1 was read as ClpP mod -1.4% and Pin1 inh -1.4%.
For CC(=O)c1oc2ccccc2c1N the results were USP2a inh 0.7%, ClpP mod -16.5%, Pin1 inh -4.2%, IL2 activator 1.1, PKM2 act 0.9% and a7 integrin act -7.7%.
Fc1ccccc1NC(=S)Nc1ccc(Br)cc1 was read as USP2a inh 5.3%, ClpP mod 0.1%, Pin1 inh -0.9%, IL2 activator -0.8, PKM2 act 4.4% and a7 integrin act -42.9%.
For Cc1c(C#N)c2ncn(Cc3ccccn3)c(=O)c2n1-c1ccccc1 the results were USP2a inh 0.0%, ClpP mod 28.2µM*, Pin1 inh -1.4%, IL2 activator -1.7, PKM2 act -16.5% and a7 integrin act -6.1%.
